# Test system: VDR:RXRa (NR concentration 270 nM, RXRa partner concentration 90 nM)
# Experiment: PBM binding z-score (relative to random genomic background probes); higher = stronger binding; sequences stand for … in GC…GCGATTGACAGCGTAGAATGAAGG
# Description: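 Protein-binding microarray (Agilent 4x180K custom design, double-stranded 60-nt probes: 5' GC cap, 34-nt variable region, 24-nt constant primer region; full probe sequence given). Purified or IVT nuclear receptor:RXRα heterodimers (3:1 NR:RXRα, mostly 270:90 nM) or homodimers were incubated for 1 h in PBS with 2% milk and no ligand, then detected with Alexa488 antibodies. Fluorescence from o1-orientation probes (~5 replicates averaged) was converted to z-scores against 500 random hg19 background probes. Variable regions are seed direct-repeat (DR0–DR5) sites, all their single-nucleotide variants and half-site ablations.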
row,Sequence,PBM binding z-score
1,CCCTACGGGTCAAGGTTATAGCACGGGTGGTACG,3.26
2,CCAACTAGGTCAAAGGTCAAAGTCGAGCCAACCA,6.81
3,ACTAGTTGGGCAGCTGAGGTCACACACAATTCGG,3.72
4,TCGAGTAGGTTAGTCGGGGCCTTCAGCCAACATA,-0.158
5,GCTAGCAGACCATTTGGGTCACTCAATGACGGGC,-0.0299
6,AGAACGAGGGCACGCTGATTTGATAGCAGAGTAG,0.858
7,TAGCCTATGTCATGCGGGCCAGTATAGTGTCGGC,-0.45
8,ATCTCTAGGTAAGACTCAGTTCAGTGACGAACGC,0.924
9,CCTACTGGGCTATCAGGTCATTGATATCAACGTT,1.36
10,GCGACTGGGGCAAAGTAGGTTACCATAAGGTTGG,-0.0639
11,GGTGCTAGGTCAACTGATGGTCAGCTAAAGCTCG,1.89
12,CCTTACGGGTCACGAGTTTATAGCACGACGAGCG,5.73
13,GAGACTGGGGCAAAGCAGGTTACCATAAGGTTGG,0.398
14,TCATATAGGTAAAGGTGAAAGTCGAACGATATGA,0.971
15,CCGAGTAGGTTATGGCGCATTCAGGCAACGGTGA,-0.266
16,CCTGGTTGGTCAAGGTCACACACGCTATAGGTAC,4.37
17,ATCTCTAGGTAACCAAGCTCAGTGAATGCCGAAC,-0.169
18,ATATGTAGGTTAGCTGGGGTCAATCAGACTAGGC,5.46
19,CCTAGCAGGCTAGGGTCACTCAAGCATTTCGCTT,2.72
20,TCACACAGGTGAAGGTAACTCAGGTACGCAGTCG,0.751

row,Sequence,PBM binding z-score
1,CGTCCAAGGTCAAGGTCAGAGAAAGAGACTCGAA,4.57
2,TCTAGCAGGCCAGAGGGTAACTCAAGAGGTACGG,-0.204
3,CGAACTAGGTCATTCAGGACAGTGAATACATTGA,4.46
4,CGTCAAAATTCAACTAAGGTAACGTAAAGCACGC,0.298
5,CCTACTGAGCCATTCAGAGGTCATTGATCATATG,3.96
6,CAAACTAGGTCACAGAGGTCAATGTCCGTGCGTA,7.62
7,CCTACTGGGCCACGAAAGGTCATTCATTCAGTGA,4.43
8,CAAACTAGGTCAAGAGGTCAAAGTACGCTTCCCG,6.22
9,ATCTCTAGGCAAAAGTTCAGTGAATCCCGAGGAT,0.715
10,TCTCGGAGGACACGAAAGGTCAGAGCTCGACATC,3.28
11,AGTCAAAGTTCACTAGGTCACGTAAGATTCAGCT,5.1
12,CCTTACTGGTCACTGACAGGTTATAGCATTTGGA,0.592
13,TGTCAAAGTTCAAAGGTAGCGTAAGTATCCACAC,4.76
14,CCTACTGGGCCATCACGTCATTGATATCAACGTT,-0.314
15,CCGACTGGGGCCAAGGTTACCATACTCAGTACGA,0.63
16,ACTATTAGTTGACTTAGTGCAACCGATACGACGC,0.264
17,AGAATCAGGTTATTAAGATCAGGGAATTGCGGTC,1.08
18,CCACCAAGGTGAACAAGGTCGTTGATTACTATTC,6.23
19,CCTAGTTGGTCAGGGTCACACACGCTATAGGTAC,4.17
20,CAAACTAGGTCCCGAAAGGTCAAAGTCGAATGAC,4.92
